# In PubChem BioAssay (NCATS):
# Records with an inconclusive call do not appear. Calls of active or inactive are those of the source. Calls come from the whole dose curve; as a rule, active = well fitted activation curve with a large enough effect; inconclusive = small, poorly fitted or top-dose-only effect, or another doubt; inactive = no such curve, though single readings can be large or run the other way.
# Biological target: Rap guanine nucleotide exchange factor 3 (Homo sapiens) (UniProt O95398)
# Test: Counterscreen qHTS for agonist of cAMP-regulated guanine nucleotide exchange factor 3 (EPAC1) (AID 1645889); note: % of control where 0% means no effect; nearly all actives have a fitted effect of over 40% in size
# Details: EPAC1 Rap1B-BODIPY-GDP exchange, fluorescence; series mostly up to 154 µM
# Summary of the method: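 Rap1B-BODIPY-GDP 250 nM + GDP 50 uM; cpds 7-pt, final 9.74 nM–152 uM (activator mode) or from 7.32 nM upwards (inhibitor mode); RT; FI 480/540 nm at 5 and 30 min, then ± cAMP, reread.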
Compound,activation,Potency
COc1ccccc1C(CCN(Cc1ccccc1)C(C)=O)c1ccco1 (centres undefined),10.4% [at 30.8 µM] (inactive),
CCCN1C(=O)c2ccccc2NC1c1ccc(Cl)c(Cl)c1 (centres undefined),12.5% [at 30.8 µM] (inactive),
COc1ccc(CCn2c(=N)c(C(=O)NC3CCCCC3)cc3c(=O)n4ccccc4nc32)cc1,,inactive
CCCCN(C(=O)Cn1ncc(Cl)c(Cl)c1=O)c1c(N)n(CC(C)C)c(=O)[nH]c1=O,16.5% [at 30.8 µM] (inactive),
O=S(=O)(NCCC1=CCCCC1)c1ccc(OC(F)(F)F)cc1,3.2% [at 30.8 µM] (inactive),
O=C(/C=C/c1ccc(Br)o1)NCc1ccccc1,21.3% [at 30.8 µM] (inactive),
Cc1ccc(/C=C/C(=O)Nc2nnc(SCc3ccc(C#N)cc3)s2)o1,,inactive
O=C(CSc1nc(-c2ccc(F)cc2)nc2ccc(F)cc12)Nc1cccc(C(=O)O)c1,,inactive
COc1ccc(C2=NN(c3ccccc3)C(c3cn(CCC(=O)O)nc3-c3ccccc3)C2)cc1 (centres undefined),,inactive
C=CCc1ccccc1OCCSc1nc(-c2ccc(C(C)(C)C)cc2)nc2cc(=O)[nH]n12,,inactive
Cc1ccc2oc(=O)n(CCOc3ccccc3C)c2c1,15.6% [at 30.8 µM] (inactive),
COc1ccc2c(c1)c(=O)oc1c(C)c(OCc3cc(C(=O)O)oc3C)ccc12,,inactive
Cc1ccc(Cc2cnc(N3C(=N)SC(c4ccccc4)C3=O)s2)cc1 (centres undefined),27.7% [at 30.8 µM] (inactive),
COc1ccccc1Cc1c(-c2ccco2)nc2c(C)cc(Br)cn12,13.2% [at 30.8 µM] (inactive),
